From PubChem BioAssay (NCATS)
Inconclusive results are not listed. The source made the active and inactive calls. Calls follow the shape of the dose curve; as a rule, active = well fitted curve in the direction sought with a large enough effect; inconclusive = small, poorly fitted or top-dose-only effect, or another doubt; inactive = no such curve, though single readings can be large; an effect the other way counts as inactive or inconclusive. Numbered stars: 1 amine (or outer) side, 2 acyl side, 3 side chain; on linkers, the order of the positions; unused ones are H or OH. Bridge positions count the residues as written; N and C are the ends. Square brackets hold non-standard residues; d marks the D form. Peptide text beside a SMILES is read from it. * marks the point of attachment. pTerphenylCO(4''-OnC5H11) = CCCCCOc1ccc(-c2ccc(-c3ccc(C(=O)*)cc3)cc2)cc1; Orn(4R-OH,5R-OH) = O=C([C@H](C[C@@H](O)[C@@H](O)N[*:3])N[*:1])[*:2]; hTyr(3S-OH,4S-OH) = N[C@H](C(=O)O)[C@H](O)[C@@H](O)c1ccc(O)cc1; Pro(3S-OH,4S-Me) = C[C@H]1CN[C@H](C(=O)O)[C@H]1O; Hyp = O=C(O)[C@@H]1C[C@@H](O)CN1

Assays:
[1] = biological target: Cellular tumor antigen p53 (Homo sapiens) (UniProt P04637); assay: Primary qHTS for small molecule compounds that upregulate eGFP-tagged delta133p53alpha (in N-terminal) cells. (AID 2060322); details: NCI-H358 eGFP-delta133p53alpha fluorescence, 24 h; activation: stronger effect = higher value; also: nearly all actives have a fitted effect of over 75% in size; also: potency is read from the fitted curve at half-maximal effect;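 as to activation: series mostly up to about 56 µM; 0% = DMSO vehicle and 100% = reference activator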
Chain of Cellular tumor antigen p53 (Homo sapiens) (P04637 whole entry, looked up): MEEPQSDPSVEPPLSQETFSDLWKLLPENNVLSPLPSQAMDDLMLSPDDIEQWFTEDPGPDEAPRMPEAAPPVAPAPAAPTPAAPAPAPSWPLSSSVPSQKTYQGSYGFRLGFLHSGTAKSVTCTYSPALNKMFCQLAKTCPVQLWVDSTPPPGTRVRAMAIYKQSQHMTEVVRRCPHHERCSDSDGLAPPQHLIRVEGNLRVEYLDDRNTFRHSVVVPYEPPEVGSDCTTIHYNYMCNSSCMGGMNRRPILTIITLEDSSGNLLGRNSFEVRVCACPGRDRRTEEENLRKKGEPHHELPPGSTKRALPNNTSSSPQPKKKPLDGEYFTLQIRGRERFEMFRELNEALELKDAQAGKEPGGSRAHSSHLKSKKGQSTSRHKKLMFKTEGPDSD
Method in brief: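 NCI-H358 cells pre-induced 24 h with 10 ng/ml doxycycline to express N-terminal eGFP-delta133p53alpha, then dosed 24 h at 37C without doxycycline; fixed, Hoechst-stained, GFP intensity by laser scanning cytometry, normalized to DMSO (0%) and 57.5 uM 5-azacytidine (100%).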

[2] = biological target: Aldehyde dehydrogenase, mitochondrial (Homo sapiens) (UniProt P05091); assay: qHTS for Inhibitors of the Aldehyde Dehydrogenase Family (ALDH2) Primary screen (AID 2061308);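 also: plate controls were vehicle for no effect and reference inhibitor for full effect; nearly all actives have a fitted effect of over 55% in size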
[3] = biological target: Retinaldehyde dehydrogenase 3 (Homo sapiens) (UniProt P47895); assay: qHTS for Inhibitors of the Aldehyde Dehydrogenase Family (ALDH1A3) Validation screen (AID 2061312); also: nearly all actives have a fitted effect of over 45% in size; also: potency is read from the fitted curve at half-maximal effect
[4] = biological target: Retinaldehyde dehydrogenase 3 (Homo sapiens) (UniProt P47895); assay: qHTS for Inhibitors of the Aldehyde Dehydrogenase Family (ALDH1A3) Primary screen (AID 2061315);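 also: plate controls were DMSO vehicle for no effect and reference inhibitor for full effect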
[5] = biological target: Retinaldehyde dehydrogenase 3 (Homo sapiens) (UniProt P47895); assay: qHTS for Inhibitors of the Aldehyde Dehydrogenase Family (ALDH1A3) Confirmatory screens (AID 2061311); also: potency is read from the fitted curve at half-maximal effect; nearly all actives have a fitted effect of over 60% in size
[6] = biological target: Aldehyde dehydrogenase 1A1 (Homo sapiens) (UniProt P00352); assay: qHTS for Inhibitors of the Aldehyde Dehydrogenase Family (ALDH1A1) Confirmatory screens (AID 2061316); also: % is scaled to controls: 0 for no effect and ±100 for the full control effect; nearly all actives have a fitted effect of over 65% in size

COc1ccccc1N1CCN(c2ncnc3n[nH]c(Br)c23)CC1
inactive: activation [1] 20.5% | Potency [2] | Potency [3] | Potency [4]

COc1cc(C(=O)NCC2(N(C)C)CCCC2)cc(OC)c1OCc1ccccc1
inactive: activation [1] -8.11% | Potency [2] | Potency [3] | Potency [4]

O=[N+]([O-])c1cc(Cl)ccc1S(=O)(=O)N1CCN(Cc2ccccc2)CC1
inactive: activation [1] 0.955% | Potency [2] | Potency [3] | Potency [4]

CCC(C(C)O)n1ncn(-c2ccc(N3CCN(c4ccc(OCC5COC(Cn6cncn6)(c6ccc(F)cc6F)C5)cc4)CC3)cc2)c1=O (stereo unspecified)
inactive: activation [1] 5.25% | Potency [2] | Potency [3] | Potency [4]

COc1ccccc1N1CCN(CCCCNC(=O)c2ccc(-c3cscn3)cc2)CC1
inactive: activation [1] 4.3% | Potency [2] | Potency [3] | Potency [4]

COc1cccc(C(=O)NCCNc2nc3cc(C)cc(C)c3cc2C#N)c1
inactive: activation [1] -1.91% | Potency [2] | Potency [3] | Potency [4]

CCCCCOc1ccc(-c2ccc(-c3ccc(C(=O)N[C@H]4C[C@@H](O)[C@@H](O)NC(=O)[C@@H]5[C@@H](O)[C@@H](C)CN5C(=O)[C@H]([C@@H](C)O)NC(=O)[C@H]([C@H](O)[C@@H](O)c5ccc(O)cc5)NC(=O)[C@@H]5C[C@@H](O)CN5C(=O)[C@H]([C@@H](C)O)NC4=O)cc3)cc2)cc1 ({pTerphenylCO(4''-OnC5H11)}-[Orn(4R-OH,5R-OH)]T[Hyp][hTyr(3S-OH,4S-OH)]T[Pro(3S-OH,4S-Me)]; lactam 1-C)
inactive: activation [1] 22.9% | Potency [2] | Potency [3] | Potency [4]

COCc1c(Cl)ccc2c1CC[C@H]2c1ncc[nH]1
inactive: activation [1] 11% | Potency [2] | Potency [3] | Potency [4]

O=C(Nc1nc2ccc([N+](=O)[O-])cc2s1)C1CCCCC1
active: Potency [3] 3.98 µM
inactive: activation [1] 17.2% | Potency [2]

Cc1nnc(-c2ccc3occ(-c4ccc(S(C)=O)cc4)c3c2)o1 (stereo unspecified)
active: Potency [5] 0.631 µM
inactive: activation [1] -20.5% | Potency [2] | Potency [6]

CC(C)(C#N)c1ccc(N2C(=O)OCc3cnc4ccc(-c5cnc6ccccc6c5)cc4c32)cc1
inactive: activation [1] -3.82% | Potency [2] | Potency [3] | Potency [4]

Cc1[nH]c2ccccc2c1CC(=O)N[C@@H](Cc1ccccc1)C(=O)N(C)c1ccccc1
inactive: activation [1] 22.9% | Potency [2] | Potency [3] | Potency [4]

Cc1cc(-n2c(=O)[nH]c(=O)n(C)c2=O)ccc1Oc1ccc(SC(F)(F)F)cc1
inactive: activation [1] -10.5% | Potency [2] | Potency [3] | Potency [4]

O=C(CCc1nnc2n(Cc3ccc(Cl)cc3)c(=O)c3ccccc3n12)NCCC1=CCCCC1
inactive: activation [1] 4.3% | Potency [2] | Potency [3] | Potency [4]

CNC(=O)COC(=O)N1CCC(CCc2ccc(Cl)cc2)CC1
inactive: activation [1] -1.91% | Potency [2] | Potency [3] | Potency [4]

Cc1[nH]cnc1C1CCN(c2nc3cccc4c3n2CCC4=O)CC1
inactive: activation [1] 1.43% | Potency [2] | Potency [3] | Potency [4]

O=C(Nc1cccnn1)N1CCN(c2nccc(-c3ccc(F)c(F)c3)n2)CC1
inactive: activation [1] 0.477% | Potency [2] | Potency [3] | Potency [4]

CNC(=O)O[C@H]1COc2ccc(N3CCN(C4COC4)CC3)cc2[C@@H]1NC(=O)c1ccc(F)cc1
inactive: activation [1] -1.43% | Potency [2] | Potency [3] | Potency [4]

CNC(C)C(=O)NC(C(=O)N1CCCC1c1nc(C(=O)c2ccc(F)cc2)cs1)C1CCCCC1 (stereo unspecified)
inactive: activation [1] 17.2% | Potency [2] | Potency [3] | Potency [4]

O=C(NCCN1CCOCC1)c1cc2c(Oc3ccc(NC(=O)C4(C(=O)Nc5ccc(F)cc5)CC4)cc3)ccnc2[nH]1
inactive: activation [1] 10% | Potency [2] | Potency [3] | Potency [4]

COc1c(C)cnc(Cn2cc(C#CCC(C)(C)O)c3c(Cl)nc(N)nc32)c1C
inactive: activation [1] -10% | Potency [2] | Potency [3] | Potency [4]

O=C(/C=C/c1c(C(=O)O)[nH]c2cc(Cl)cc(Cl)c12)Nc1ccccc1
inactive: activation [1] -11.9% | Potency [2] | Potency [3] | Potency [4]

OC1(c2ccc(Cl)c(C(F)(F)F)c2)CCN(CCCC(c2ccc(F)cc2)c2ccc(F)cc2)CC1
inactive: activation [1] 13% | Potency [2] | Potency [3] | Potency [4]

OC1(CN2CCC(COc3noc4cccc(O[C@@H]5CCOC5)c34)CC2)CCOCC1
inactive: activation [1] 3.82% | Potency [2] | Potency [3] | Potency [4]

O=C(CCCN1CCN(c2ccccn2)CC1)c1ccc(F)cc1
inactive: activation [1] -3.82% | Potency [2] | Potency [3] | Potency [4]

COc1ccccc1CN[C@H]1CCCN[C@H]1c1ccccc1
inactive: activation [1] -3.82% | Potency [2] | Potency [3] | Potency [4]

O=C(c1cn(Cc2cncn2Cc2ccc(Br)cc2)cc1-c1cccc2ccccc12)N1CCOCC1
inactive: Potency [2] | Potency [3] | Potency [4]
active: Potency [1] 26.9 µM

CC1(C(=O)Nc2ccc(F)nc2)CCCN1c1nc(Nc2cc(C3CC3)[nH]n2)c2cccn2n1 (stereo unspecified)
inactive: Potency [2] | Potency [3] | Potency [4]
active: Potency [1] 30.1 µM
